{"source": "the supplement of paper PMC10037445", "key": {"[1]": {"test_system": "RAW-Dual", "test": "NF-kB SEAP reporter activity, fold change vs agonist alone; higher = enhanced NF-kB activity", "settings": "cytotoxicity flag (confluency mask): not cytotoxic", "how_it_was_run": "(§1)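 After 50 nL of library stock was delivered by pin tool to RAW-Dual macrophages (50,000 cells/well, DMEM, 384-well plates), a PRR agonist was added 1 h later and the plates were kept at 37 °C, 5% CO2. Twenty hours later, IRF was read from supernatant by QuantiLuc luminescence and NF-κB by QuantiBlue absorbance at 620 nm. Reporter activity is stated as fold change over agonist-alone wells. Wells with IncuCyte confluency under 70% of agonist controls in both mask sets were counted as cytotoxic.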"}, "[2]": {"test_system": "RAW-Dual", "test": "NF-kB SEAP reporter activity, fold change vs agonist alone; cytotoxicity flag (confluency mask): not cytotoxic; higher = enhanced NF-kB activity", "how_it_was_run": "as §1"}, "[3]": {"settings": "library stock concentration (final ~1000-fold dilution): 10 mM, agonist: Imiquimod (TLR7) […]"}, "[4]": {"settings": "library stock concentration (final ~1000-fold dilution): 10 mM, agonist: MPLA (TLR4) […]"}, "[5]": {"settings": "agonist: ODN 1826 (TLR9) 0.5 ug/mL"}, "[6]": {"settings": "agonist: Pam2CSK4 (TLR2/6) 0.1 ug/mL"}, "[7]": {"settings": "agonist: Pam3CSK4 (TLR2/1) 0.1 ug/mL"}}, "note": "In all, about 2,900 compounds were measured (“NF-kB SEAP reporter activity, fold change vs agonist alone”: median about 0.99, highest 2% from about 2.6 on). The sample as a whole holds a higher share of the highest values than the screen did."}
{"smiles": "CC(C)(CNC(=O)c1cccc(-c2noc(C(F)(F)F)n2)c1)c1coc(-c2ccccc2)n1", "values": [{"measurement": "NF-kB SEAP reporter activity", "setting": "[1]; [3]", "value": 0.959}, {"measurement": "NF-kB SEAP reporter activity", "setting": "[1]; [4]", "value": 1.09}]}
{"smiles": "CC(C)(CNC(=O)c1cccc(-c2noc(C(F)(F)F)n2)c1)c1coc(-c2ccccc2)n1", "note": "(library stock concentration (final ~1000-fold dilution): 10 mM)", "values": [{"measurement": "NF-kB SEAP reporter activity", "setting": "[2]; agonist: LPS (TLR4) 0.1 ug/mL", "value": 1.03}, {"measurement": "NF-kB SEAP reporter activity", "setting": "[2]; [5]", "value": 1.03}, {"measurement": "NF-kB SEAP reporter activity", "setting": "[2]; [6]", "value": 0.625}, {"measurement": "NF-kB SEAP reporter activity", "setting": "[2]; [7]", "value": 0.745}]}
{"smiles": "Nc1ncn(C2OC(CO)C(O)C2O)c(=O)n1", "note": "(centres undefined)", "values": [{"measurement": "NF-kB SEAP reporter activity", "setting": "[1]; [3]", "value": 2.59}, {"measurement": "NF-kB SEAP reporter activity", "setting": "[1]; [4]", "value": 2.47}]}
{"smiles": "Nc1ccn(C2OC(CO)C(O)C2O)c(=O)n1", "note": "(centres undefined) (library stock concentration (final ~1000-fold dilution): 10 mM water)", "values": [{"measurement": "NF-kB SEAP reporter activity", "setting": "[2]; agonist: LPS (TLR4) 0.1 ug/mL", "value": 1.92}, {"measurement": "NF-kB SEAP reporter activity", "setting": "[2]; [5]", "value": 1.7}, {"measurement": "NF-kB SEAP reporter activity", "setting": "[2]; [6]", "value": 1.85}, {"measurement": "NF-kB SEAP reporter activity", "setting": "[2]; [7]", "value": 1.83}]}
{"smiles": "Nc1ncn(C2CC(O)C(CO)O2)c(=O)n1", "note": "(centres undefined)", "values": [{"measurement": "NF-kB SEAP reporter activity", "setting": "[1]; [3]", "value": 1.58}, {"measurement": "NF-kB SEAP reporter activity", "setting": "[1]; [4]", "value": 1.38}]}
{"smiles": "Nc1ccn(C2OC(CO)C(O)C2O)c(=O)n1", "note": "(centres undefined)", "values": [{"measurement": "NF-kB SEAP reporter activity", "setting": "[1]; library stock concentration (final ~1000-fold dilution): 10 mM water, agonist: Imiquimod (TLR7) […]", "value": 1.46}, {"measurement": "NF-kB SEAP reporter activity", "setting": "[1]; library stock concentration (final ~1000-fold dilution): 10 mM water, agonist: MPLA (TLR4) […]", "value": 1.33}]}
{"smiles": "Nc1ncn(C2CC(O)C(CO)O2)c(=O)n1", "note": "(centres undefined) (library stock concentration (final ~1000-fold dilution): 10 mM)", "values": [{"measurement": "NF-kB SEAP reporter activity", "setting": "[2]; agonist: LPS (TLR4) 0.1 ug/mL", "value": 1.55}, {"measurement": "NF-kB SEAP reporter activity", "setting": "[2]; [5]", "value": 1.41}, {"measurement": "NF-kB SEAP reporter activity", "setting": "[2]; [6]", "value": 1.14}, {"measurement": "NF-kB SEAP reporter activity", "setting": "[2]; [7]", "value": 1.26}]}
{"smiles": "Nc1ncn(C2OC(CO)C(O)C2O)c(=O)n1", "note": "(centres undefined) (library stock concentration (final ~1000-fold dilution): 10 mM)", "values": [{"measurement": "NF-kB SEAP reporter activity", "setting": "[2]; agonist: LPS (TLR4) 0.1 ug/mL", "value": 1.06}, {"measurement": "NF-kB SEAP reporter activity", "setting": "[2]; [5]", "value": 1.91}, {"measurement": "NF-kB SEAP reporter activity", "setting": "[2]; [6]", "value": 0.631}, {"measurement": "NF-kB SEAP reporter activity", "setting": "[2]; [7]", "value": 0.71}]}
{"smiles": "O=C(O)CC(C(=O)O)N1C(=O)/C(=C2/C(=O)Nc3ccc(Br)cc32)SC1=S", "note": "(centres undefined)", "values": [{"measurement": "NF-kB SEAP reporter activity", "setting": "[1]; [3]", "value": 1.33}, {"measurement": "NF-kB SEAP reporter activity", "setting": "[1]; [4]", "value": 1.72}]}
{"smiles": "O=C(O)CC(C(=O)O)N1C(=O)/C(=C2/C(=O)Nc3ccc(Br)cc32)SC1=S", "note": "(centres undefined) (library stock concentration (final ~1000-fold dilution): 10 mM)", "values": [{"measurement": "NF-kB SEAP reporter activity", "setting": "[2]; agonist: LPS (TLR4) 0.1 ug/mL", "value": 0.98}, {"measurement": "NF-kB SEAP reporter activity", "setting": "[2]; [5]", "value": 1.56}, {"measurement": "NF-kB SEAP reporter activity", "setting": "[2]; [6]", "value": 1.02}, {"measurement": "NF-kB SEAP reporter activity", "setting": "[2]; [7]", "value": 1.06}]}
{"smiles": "COc1ccccc1Oc1c(NS(=O)(=O)c2ccc(C(C)(C)C)cc2)nc(-c2ncccn2)nc1OCCO.O", "note": "(library stock concentration (final ~1000-fold dilution): 10 mM)", "values": [{"measurement": "NF-kB SEAP reporter activity", "setting": "[2]; agonist: LPS (TLR4) 0.1 ug/mL", "value": 1.15}, {"measurement": "NF-kB SEAP reporter activity", "setting": "[2]; [5]", "value": 1.01}, {"measurement": "NF-kB SEAP reporter activity", "setting": "[2]; [6]", "value": 1.06}, {"measurement": "NF-kB SEAP reporter activity", "setting": "[2]; [7]", "value": 1.1}]}
{"smiles": "COc1ccccc1Oc1c(NS(=O)(=O)c2ccc(C(C)(C)C)cc2)nc(-c2ncccn2)nc1OCCO.O", "values": [{"measurement": "NF-kB SEAP reporter activity", "setting": "[1]; [3]", "value": 1.02}, {"measurement": "NF-kB SEAP reporter activity", "setting": "[1]; [4]", "value": 1.1}]}
{"smiles": "CC(C)OC(=O)CCC/C=C\\CC1C(O)CC(O)C1CCC(O)CCc1ccccc1", "note": "(centres undefined) (library stock concentration (final ~1000-fold dilution): 10 mM)", "values": [{"measurement": "NF-kB SEAP reporter activity", "setting": "[2]; agonist: LPS (TLR4) 0.1 ug/mL", "value": 1.4}, {"measurement": "NF-kB SEAP reporter activity", "setting": "[2]; [5]", "value": 0.911}, {"measurement": "NF-kB SEAP reporter activity", "setting": "[2]; [6]", "value": 1.1}, {"measurement": "NF-kB SEAP reporter activity", "setting": "[2]; [7]", "value": 0.929}]}
{"smiles": "CC(C)OC(=O)CCC/C=C\\CC1C(O)CC(O)C1CCC(O)CCc1ccccc1", "note": "(centres undefined)", "values": [{"measurement": "NF-kB SEAP reporter activity", "setting": "[1]; [4]", "value": 1.43}]}
{"smiles": "COc1ccc(C(=C2C(=O)Nc3ccccc32)c2ccc(OC)cc2)cc1", "note": "(library stock concentration (final ~1000-fold dilution): 10 mM)", "values": [{"measurement": "NF-kB SEAP reporter activity", "setting": "[2]; agonist: LPS (TLR4) 0.1 ug/mL", "value": 1.04}, {"measurement": "NF-kB SEAP reporter activity", "setting": "[2]; [5]", "value": 0.585}, {"measurement": "NF-kB SEAP reporter activity", "setting": "[2]; [6]", "value": 0.692}, {"measurement": "NF-kB SEAP reporter activity", "setting": "[2]; [7]", "value": 0.323}]}
{"smiles": "COc1ccc(C(=C2C(=O)Nc3ccccc32)c2ccc(OC)cc2)cc1", "values": [{"measurement": "NF-kB SEAP reporter activity", "setting": "[1]; [3]", "value": 0.748}, {"measurement": "NF-kB SEAP reporter activity", "setting": "[1]; [4]", "value": 0.978}]}
{"smiles": "Cc1c[nH]c(C=C2C(=O)Nc3ccccc32)c1CCC(=O)O", "values": [{"measurement": "NF-kB SEAP reporter activity", "setting": "[1]; [3]", "value": 0.662}, {"measurement": "NF-kB SEAP reporter activity", "setting": "[1]; [4]", "value": 0.848}]}
{"smiles": "Cc1c[nH]c(C=C2C(=O)Nc3ccccc32)c1CCC(=O)O", "note": "(library stock concentration (final ~1000-fold dilution): 10 mM)", "values": [{"measurement": "NF-kB SEAP reporter activity", "setting": "[2]; agonist: LPS (TLR4) 0.1 ug/mL", "value": 0.665}, {"measurement": "NF-kB SEAP reporter activity", "setting": "[2]; [5]", "value": 0.926}, {"measurement": "NF-kB SEAP reporter activity", "setting": "[2]; [6]", "value": 0.983}, {"measurement": "NF-kB SEAP reporter activity", "setting": "[2]; [7]", "value": 0.647}]}
{"smiles": "COc1cc(OC)c(/C=C2/C(=O)Nc3ccccc32)c(OC)c1", "values": [{"measurement": "NF-kB SEAP reporter activity", "setting": "[1]; [3]", "value": 1.62}, {"measurement": "NF-kB SEAP reporter activity", "setting": "[1]; [4]", "value": 1.67}]}
{"smiles": "COc1cc(OC)c(/C=C2/C(=O)Nc3ccccc32)c(OC)c1", "note": "(library stock concentration (final ~1000-fold dilution): 10 mM)", "values": [{"measurement": "NF-kB SEAP reporter activity", "setting": "[2]; agonist: LPS (TLR4) 0.1 ug/mL", "value": 3.21}, {"measurement": "NF-kB SEAP reporter activity", "setting": "[2]; [5]", "value": 2.56}, {"measurement": "NF-kB SEAP reporter activity", "setting": "[2]; [6]", "value": 1.33}, {"measurement": "NF-kB SEAP reporter activity", "setting": "[2]; [7]", "value": 1.92}]}
